Binding signal data for one sequence are collected here from paper PMC7862700, “An all-to-all approach to the identification of sequence-specific readers for epigenetic DNA modifications on cytosine”.

Common to all, as to assay: DAPPL (digital affinity profiling via proximity ligation, sequencing); 10 mM Tris-HCl pH 7.5, 50 mM NaCl, 1 mM DTT, 4% glycerol, room temperature, 30 min; GST-TFs on glutathione beads, 16-mer random dsDNA library, 0.1% formaldehyde crosslink after washing; high values mean tight binding
One experiment has as its target T1, FLI1 (Homo sapiens, UniProt Q01543 1-452).
T1 sequence: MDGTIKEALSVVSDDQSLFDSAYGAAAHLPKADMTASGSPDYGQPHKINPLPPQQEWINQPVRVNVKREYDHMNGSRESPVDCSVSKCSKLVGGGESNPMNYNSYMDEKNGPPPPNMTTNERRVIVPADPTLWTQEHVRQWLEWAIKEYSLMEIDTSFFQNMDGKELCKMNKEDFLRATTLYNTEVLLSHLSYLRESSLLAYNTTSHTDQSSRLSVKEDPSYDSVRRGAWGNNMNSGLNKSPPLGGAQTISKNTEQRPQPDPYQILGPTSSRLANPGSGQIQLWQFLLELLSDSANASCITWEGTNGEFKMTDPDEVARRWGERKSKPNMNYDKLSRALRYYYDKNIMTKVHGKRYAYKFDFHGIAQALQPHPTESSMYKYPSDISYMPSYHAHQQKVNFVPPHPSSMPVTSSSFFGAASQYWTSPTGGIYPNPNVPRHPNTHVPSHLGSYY
The settings on record: protein: recombinant; tags: N-terminal GST; dsDNA, one strand shown. The essentials:
(§1)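 Each value of binding signal is a hexamer's read frequency for a factor divided by the same hexamer's frequency in the tag-only sample. Barcoded, bead-captured GST fusions of human transcription factors made in yeast were pooled with that sample and incubated with 200 nmole of a random double-stranded 16-mer DNA library in Tris/NaCl/DTT/glycerol buffer at room temperature for 30 min. Washing, 0.1% formaldehyde crosslinking, proximity ligation, PCR and Illumina NextSeq500 sequencing followed.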

Another experiment addresses T2, ELK1 (Homo sapiens, UniProt P19419 1-428).
T2 sequence: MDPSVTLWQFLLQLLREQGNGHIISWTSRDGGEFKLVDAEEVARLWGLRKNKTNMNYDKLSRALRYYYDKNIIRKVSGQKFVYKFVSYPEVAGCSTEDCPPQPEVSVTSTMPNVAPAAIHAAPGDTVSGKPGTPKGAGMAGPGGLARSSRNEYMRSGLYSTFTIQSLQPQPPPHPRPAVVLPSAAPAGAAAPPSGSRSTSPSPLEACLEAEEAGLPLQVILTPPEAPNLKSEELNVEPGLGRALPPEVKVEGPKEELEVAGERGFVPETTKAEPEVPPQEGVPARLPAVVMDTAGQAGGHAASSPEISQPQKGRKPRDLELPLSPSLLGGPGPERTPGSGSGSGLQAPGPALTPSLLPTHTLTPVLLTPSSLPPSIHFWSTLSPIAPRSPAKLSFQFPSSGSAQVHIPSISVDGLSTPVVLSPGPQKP
The settings on record: protein: recombinant; tags: N-terminal GST; dsDNA, one strand shown. The essentials:
as §1

The next experiment deals with T3, GABPA (Homo sapiens, UniProt Q06546 1-454).
T3 sequence: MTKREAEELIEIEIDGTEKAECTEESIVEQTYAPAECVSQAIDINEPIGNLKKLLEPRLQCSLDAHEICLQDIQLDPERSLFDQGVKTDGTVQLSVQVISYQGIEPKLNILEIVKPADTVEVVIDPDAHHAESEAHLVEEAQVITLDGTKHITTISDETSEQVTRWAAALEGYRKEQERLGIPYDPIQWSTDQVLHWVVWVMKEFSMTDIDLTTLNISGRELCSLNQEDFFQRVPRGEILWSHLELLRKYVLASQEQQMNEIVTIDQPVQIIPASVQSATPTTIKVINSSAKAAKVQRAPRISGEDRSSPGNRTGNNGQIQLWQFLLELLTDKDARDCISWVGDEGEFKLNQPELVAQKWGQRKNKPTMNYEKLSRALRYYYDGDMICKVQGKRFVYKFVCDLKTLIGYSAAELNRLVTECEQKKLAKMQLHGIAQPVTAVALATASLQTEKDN
The settings on record: protein: recombinant; tags: N-terminal GST; dsDNA, one strand shown. The procedure, abridged:
as §1

Another experiment concerns the target T4, ERG (Homo sapiens, UniProt P11308 1-479).
T4 sequence: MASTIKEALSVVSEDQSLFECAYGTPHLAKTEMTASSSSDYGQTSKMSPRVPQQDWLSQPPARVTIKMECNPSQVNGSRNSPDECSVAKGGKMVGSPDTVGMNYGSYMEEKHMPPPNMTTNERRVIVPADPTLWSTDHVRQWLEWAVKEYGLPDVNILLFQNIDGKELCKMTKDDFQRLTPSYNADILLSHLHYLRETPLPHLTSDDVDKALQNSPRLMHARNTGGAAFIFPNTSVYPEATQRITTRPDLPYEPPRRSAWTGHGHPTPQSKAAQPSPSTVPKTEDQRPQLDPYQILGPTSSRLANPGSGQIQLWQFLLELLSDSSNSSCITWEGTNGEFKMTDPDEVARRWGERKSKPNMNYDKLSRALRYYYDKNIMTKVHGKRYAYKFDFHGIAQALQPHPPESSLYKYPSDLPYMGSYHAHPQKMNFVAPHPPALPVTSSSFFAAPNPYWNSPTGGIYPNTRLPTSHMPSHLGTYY
Conditions: protein: recombinant; tags: N-terminal GST; dsDNA, one strand shown. The procedure, abridged: as §1

Another experiment concerns the target ELF1 (Homo sapiens, UniProt P32519 1-619). Conditions: protein: recombinant; tags: N-terminal GST; dsDNA, one strand shown. The procedure, abridged: as §1
For a further experiment, the target named is T5, EHF (Homo sapiens, UniProt Q9NZC4 1-300).
T5 sequence: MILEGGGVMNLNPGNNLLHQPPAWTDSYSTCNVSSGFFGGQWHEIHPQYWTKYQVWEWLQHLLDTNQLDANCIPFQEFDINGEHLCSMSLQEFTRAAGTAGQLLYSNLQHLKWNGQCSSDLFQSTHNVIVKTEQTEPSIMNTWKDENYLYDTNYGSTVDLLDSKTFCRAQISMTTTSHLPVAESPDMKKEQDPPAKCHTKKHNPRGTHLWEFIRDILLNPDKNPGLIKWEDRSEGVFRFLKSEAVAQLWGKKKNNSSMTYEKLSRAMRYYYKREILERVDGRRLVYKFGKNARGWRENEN
The settings on record: protein: recombinant; tags: N-terminal GST; dsDNA, one strand shown. The essentials: as §1

Another experiment addresses SPI1 (Homo sapiens, UniProt P17947 1-270). The settings on record: protein: recombinant; tags: N-terminal GST; dsDNA, one strand shown. The procedure, abridged:
as §1

In another experiment the target is SPIB (Homo sapiens, UniProt Q01892 1-262). Conditions: protein: recombinant; tags: N-terminal GST; dsDNA, one strand shown. The procedure, abridged: as §1
The next experiment deals with T6, ELK3 (Homo sapiens, UniProt P41970 1-407).
T6 sequence: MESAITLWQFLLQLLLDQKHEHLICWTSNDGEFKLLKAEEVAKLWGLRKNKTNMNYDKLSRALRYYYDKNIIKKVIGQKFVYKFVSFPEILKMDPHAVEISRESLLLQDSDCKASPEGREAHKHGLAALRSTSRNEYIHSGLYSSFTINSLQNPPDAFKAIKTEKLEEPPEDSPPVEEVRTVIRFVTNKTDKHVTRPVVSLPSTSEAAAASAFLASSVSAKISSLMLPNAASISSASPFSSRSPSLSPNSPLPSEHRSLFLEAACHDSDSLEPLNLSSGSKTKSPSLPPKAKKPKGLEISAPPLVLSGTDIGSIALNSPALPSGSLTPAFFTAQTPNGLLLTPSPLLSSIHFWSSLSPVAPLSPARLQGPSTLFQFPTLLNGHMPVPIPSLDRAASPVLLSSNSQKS
The settings on record: protein: recombinant; tags: N-terminal GST; dsDNA, one strand shown. The essentials: as §1

Another experiment deals with T7, FEV (Homo sapiens, UniProt Q99581 1-238).
T7 sequence: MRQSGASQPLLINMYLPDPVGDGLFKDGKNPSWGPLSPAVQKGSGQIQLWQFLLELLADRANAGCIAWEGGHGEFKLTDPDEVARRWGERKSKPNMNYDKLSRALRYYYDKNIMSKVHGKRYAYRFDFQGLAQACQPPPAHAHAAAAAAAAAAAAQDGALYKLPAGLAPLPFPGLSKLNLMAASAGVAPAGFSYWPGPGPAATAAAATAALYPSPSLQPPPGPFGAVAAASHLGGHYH
Conditions: protein: recombinant; tags: N-terminal GST; dsDNA, one strand shown. The procedure, abridged:
as §1

The target in a further experiment is ETV5 (Homo sapiens, UniProt P41161 1-510). The settings on record: protein: recombinant; tags: N-terminal GST; dsDNA, one strand shown. The procedure, abridged:
as §1

Another experiment has as its target HSF1 (Homo sapiens, UniProt Q00613 1-529). The settings on record: protein: recombinant; tags: N-terminal GST; chain copies: 3; dsDNA, one strand shown. The procedure, abridged:
as §1

The target of a further experiment is ELF4 (Homo sapiens, UniProt Q99607 1-663). The settings on record: protein: recombinant; tags: N-terminal GST; dsDNA, one strand shown. The essentials: as §1
In another experiment the target is T8, ELK4 (Homo sapiens, UniProt P28324-2 1-405).
T8 sequence: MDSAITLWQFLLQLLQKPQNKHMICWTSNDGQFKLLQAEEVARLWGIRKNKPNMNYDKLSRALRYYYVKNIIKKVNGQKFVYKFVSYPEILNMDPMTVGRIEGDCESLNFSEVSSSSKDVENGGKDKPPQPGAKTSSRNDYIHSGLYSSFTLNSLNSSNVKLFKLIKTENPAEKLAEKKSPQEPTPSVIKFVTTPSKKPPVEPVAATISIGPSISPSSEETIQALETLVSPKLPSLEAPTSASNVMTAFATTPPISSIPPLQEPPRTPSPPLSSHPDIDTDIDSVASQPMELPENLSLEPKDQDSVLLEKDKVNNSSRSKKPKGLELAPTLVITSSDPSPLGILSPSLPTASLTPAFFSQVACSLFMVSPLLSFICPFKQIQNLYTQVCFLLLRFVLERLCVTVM
The settings on record: protein: recombinant; tags: N-terminal GST; dsDNA, one strand shown. The procedure, abridged: as §1

For the next experiment, the target named is T9, ETV2 (Homo sapiens, UniProt O00321 1-342).
T9 sequence: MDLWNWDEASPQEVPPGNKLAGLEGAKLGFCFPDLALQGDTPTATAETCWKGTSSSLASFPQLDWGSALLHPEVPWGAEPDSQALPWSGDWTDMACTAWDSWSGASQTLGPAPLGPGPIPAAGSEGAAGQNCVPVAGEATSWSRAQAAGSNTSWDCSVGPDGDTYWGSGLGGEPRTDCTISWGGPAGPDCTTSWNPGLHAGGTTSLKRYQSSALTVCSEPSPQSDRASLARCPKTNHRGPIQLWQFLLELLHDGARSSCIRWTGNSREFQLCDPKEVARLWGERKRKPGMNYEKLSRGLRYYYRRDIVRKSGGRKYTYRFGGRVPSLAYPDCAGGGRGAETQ
Conditions: protein: recombinant; tags: N-terminal GST; dsDNA, one strand shown. The procedure, abridged: as §1

In another experiment the target is T10, ELF3 (Homo sapiens, UniProt P78545 1-371).
T10 sequence: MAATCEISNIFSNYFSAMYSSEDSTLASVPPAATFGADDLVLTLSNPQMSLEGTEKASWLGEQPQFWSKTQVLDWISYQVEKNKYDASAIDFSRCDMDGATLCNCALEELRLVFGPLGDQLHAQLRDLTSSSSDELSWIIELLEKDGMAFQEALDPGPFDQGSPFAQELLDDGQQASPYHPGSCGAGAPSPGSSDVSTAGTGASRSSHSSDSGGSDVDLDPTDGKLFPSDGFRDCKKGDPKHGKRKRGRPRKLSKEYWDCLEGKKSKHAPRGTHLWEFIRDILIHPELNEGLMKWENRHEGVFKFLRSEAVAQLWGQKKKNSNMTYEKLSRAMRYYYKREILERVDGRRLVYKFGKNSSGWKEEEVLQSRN
The settings on record: protein: recombinant; tags: N-terminal GST; dsDNA, one strand shown. The essentials: as §1

For another experiment, the target named is CRX (Homo sapiens, UniProt O43186 1-299). Conditions: protein: recombinant; tags: N-terminal GST; dsDNA, one strand shown. The essentials: as §1
A further experiment addresses ETV1 (Homo sapiens, UniProt P50549 1-477). Conditions: protein: recombinant; tags: N-terminal GST; dsDNA, one strand shown. The procedure, abridged: as §1

Chain of ETV1 (P50549 whole entry): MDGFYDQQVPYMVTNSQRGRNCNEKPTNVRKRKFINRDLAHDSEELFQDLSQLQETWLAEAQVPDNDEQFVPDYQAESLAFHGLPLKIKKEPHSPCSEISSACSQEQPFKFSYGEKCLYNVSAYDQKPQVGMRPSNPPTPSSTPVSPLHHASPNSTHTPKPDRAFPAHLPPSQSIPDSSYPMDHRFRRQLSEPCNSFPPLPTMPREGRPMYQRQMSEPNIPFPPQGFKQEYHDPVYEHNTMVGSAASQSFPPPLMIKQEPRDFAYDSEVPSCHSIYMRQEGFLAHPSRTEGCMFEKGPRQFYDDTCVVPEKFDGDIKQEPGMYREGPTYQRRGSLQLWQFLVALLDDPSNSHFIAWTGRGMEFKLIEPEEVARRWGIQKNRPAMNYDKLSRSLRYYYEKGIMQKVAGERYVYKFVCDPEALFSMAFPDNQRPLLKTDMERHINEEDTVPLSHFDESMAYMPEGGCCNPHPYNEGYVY
Chain of CRX (O43186 whole entry): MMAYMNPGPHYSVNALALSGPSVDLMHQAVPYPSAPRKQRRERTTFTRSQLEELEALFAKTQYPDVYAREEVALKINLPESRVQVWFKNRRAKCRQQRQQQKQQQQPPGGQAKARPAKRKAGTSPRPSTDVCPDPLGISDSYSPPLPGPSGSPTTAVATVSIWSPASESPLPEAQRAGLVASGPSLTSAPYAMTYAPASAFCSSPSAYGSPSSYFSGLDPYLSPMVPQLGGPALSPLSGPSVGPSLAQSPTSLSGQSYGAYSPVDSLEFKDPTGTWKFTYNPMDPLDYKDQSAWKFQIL
Chain of SPIB (Q01892 whole entry): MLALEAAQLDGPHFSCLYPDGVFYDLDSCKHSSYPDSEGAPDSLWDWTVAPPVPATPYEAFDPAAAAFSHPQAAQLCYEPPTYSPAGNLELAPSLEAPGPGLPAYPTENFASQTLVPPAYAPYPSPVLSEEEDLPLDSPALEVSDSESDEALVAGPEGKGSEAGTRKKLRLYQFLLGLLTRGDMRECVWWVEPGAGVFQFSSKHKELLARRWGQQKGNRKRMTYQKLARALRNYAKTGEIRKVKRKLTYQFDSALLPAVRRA
Chain of ELF4 (Q99607 whole entry): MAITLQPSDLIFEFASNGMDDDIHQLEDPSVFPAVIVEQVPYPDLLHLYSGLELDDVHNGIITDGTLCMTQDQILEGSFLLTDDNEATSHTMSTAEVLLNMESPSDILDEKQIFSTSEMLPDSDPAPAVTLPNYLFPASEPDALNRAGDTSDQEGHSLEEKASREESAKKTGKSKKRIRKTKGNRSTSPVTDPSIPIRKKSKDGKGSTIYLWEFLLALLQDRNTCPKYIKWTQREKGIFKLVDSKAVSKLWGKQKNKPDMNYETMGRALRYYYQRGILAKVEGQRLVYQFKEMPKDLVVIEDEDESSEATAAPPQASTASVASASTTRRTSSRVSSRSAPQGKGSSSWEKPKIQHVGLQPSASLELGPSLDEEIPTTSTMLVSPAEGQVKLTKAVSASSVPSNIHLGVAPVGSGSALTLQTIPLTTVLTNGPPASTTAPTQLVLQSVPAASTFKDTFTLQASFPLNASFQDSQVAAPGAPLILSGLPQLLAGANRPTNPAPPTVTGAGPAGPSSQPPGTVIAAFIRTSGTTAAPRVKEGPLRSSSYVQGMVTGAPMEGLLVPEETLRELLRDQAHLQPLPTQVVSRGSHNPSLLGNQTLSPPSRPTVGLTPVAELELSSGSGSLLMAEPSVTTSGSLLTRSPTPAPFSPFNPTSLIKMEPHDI
Chain of HSF1 (Q00613 whole entry): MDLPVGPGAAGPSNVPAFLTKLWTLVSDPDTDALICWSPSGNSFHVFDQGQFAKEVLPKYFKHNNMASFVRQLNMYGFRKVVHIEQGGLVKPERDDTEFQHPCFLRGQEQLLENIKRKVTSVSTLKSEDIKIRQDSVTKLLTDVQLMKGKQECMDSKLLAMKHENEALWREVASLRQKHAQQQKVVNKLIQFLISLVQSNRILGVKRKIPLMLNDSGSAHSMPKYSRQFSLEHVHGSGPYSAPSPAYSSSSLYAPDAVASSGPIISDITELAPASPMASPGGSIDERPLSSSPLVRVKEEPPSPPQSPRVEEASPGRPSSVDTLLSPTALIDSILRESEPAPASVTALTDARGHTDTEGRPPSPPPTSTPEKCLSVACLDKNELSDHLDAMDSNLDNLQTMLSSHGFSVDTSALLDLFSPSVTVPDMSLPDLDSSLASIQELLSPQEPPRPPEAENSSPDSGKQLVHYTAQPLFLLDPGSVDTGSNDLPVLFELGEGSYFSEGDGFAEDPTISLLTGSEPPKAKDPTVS
Chain of ELF1 (P32519 whole entry): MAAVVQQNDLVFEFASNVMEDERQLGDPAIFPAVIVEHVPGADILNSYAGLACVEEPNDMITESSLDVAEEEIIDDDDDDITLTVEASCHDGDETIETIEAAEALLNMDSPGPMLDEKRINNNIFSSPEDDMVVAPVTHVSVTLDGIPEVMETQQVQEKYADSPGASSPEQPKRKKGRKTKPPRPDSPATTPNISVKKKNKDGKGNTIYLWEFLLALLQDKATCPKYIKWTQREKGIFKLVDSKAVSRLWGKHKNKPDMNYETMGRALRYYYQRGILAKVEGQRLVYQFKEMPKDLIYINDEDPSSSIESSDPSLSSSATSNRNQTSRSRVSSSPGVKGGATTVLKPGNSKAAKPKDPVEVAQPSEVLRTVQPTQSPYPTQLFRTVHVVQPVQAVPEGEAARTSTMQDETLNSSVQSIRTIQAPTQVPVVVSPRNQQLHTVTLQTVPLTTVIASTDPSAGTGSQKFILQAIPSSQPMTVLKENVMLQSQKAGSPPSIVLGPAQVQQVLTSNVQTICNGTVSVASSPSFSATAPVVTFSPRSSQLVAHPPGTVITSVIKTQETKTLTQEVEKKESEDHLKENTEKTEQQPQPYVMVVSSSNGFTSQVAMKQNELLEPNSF
Chain of ETV5 (P41161 whole entry): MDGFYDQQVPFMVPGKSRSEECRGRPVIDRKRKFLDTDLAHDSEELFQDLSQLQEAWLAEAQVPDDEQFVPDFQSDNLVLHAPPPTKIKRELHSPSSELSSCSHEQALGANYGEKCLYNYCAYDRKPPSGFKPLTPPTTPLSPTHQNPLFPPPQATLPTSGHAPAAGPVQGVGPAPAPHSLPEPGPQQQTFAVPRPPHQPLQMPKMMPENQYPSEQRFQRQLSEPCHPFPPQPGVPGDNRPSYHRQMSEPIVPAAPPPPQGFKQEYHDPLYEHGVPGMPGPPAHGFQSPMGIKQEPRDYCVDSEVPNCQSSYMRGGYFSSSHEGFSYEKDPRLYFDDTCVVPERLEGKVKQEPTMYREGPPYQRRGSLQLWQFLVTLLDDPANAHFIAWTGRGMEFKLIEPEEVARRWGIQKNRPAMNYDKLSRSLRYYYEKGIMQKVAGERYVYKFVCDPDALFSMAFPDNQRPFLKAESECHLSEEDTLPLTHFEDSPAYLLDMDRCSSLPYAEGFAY

Consider TAACCA, for which the binding signal was 1.12 fold enrichment (6-mer frequency, TF over GST control) with FLI1; 1.12 fold enrichment (6-mer frequency, TF over GST control) in the experiment with ELK1; 1.08 fold enrichment (6-mer frequency, TF over GST control) in the experiment with GABPA; 1.12 fold enrichment (6-mer frequency, TF over GST control) with ERG; 1.11 fold enrichment (6-mer frequency, TF over GST control) with ELF1; 1.15 fold enrichment (6-mer frequency, TF over GST control) with EHF. For the same sequence, the binding signal with SPI1 is 1.06 fold enrichment (6-mer frequency, TF over GST control); with SPIB it was 1.11 fold enrichment (6-mer frequency, TF over GST control); with ELK3, 1.16 fold enrichment (6-mer frequency, TF over GST control); with FEV, 1 fold enrichment (6-mer frequency, TF over GST control); in the experiment with ETV5, 1.06 fold enrichment (6-mer frequency, TF over GST control); in the experiment with HSF1, 1.16 fold enrichment (6-mer frequency, TF over GST control). Further, the binding signal in the experiment with ELF4 is 1.16 fold enrichment (6-mer frequency, TF over GST control); in the experiment with ELK4, 1.04 fold enrichment (6-mer frequency, TF over GST control); with ETV2, 1.12 fold enrichment (6-mer frequency, TF over GST control); in the experiment with ELF3 it was 1.1 fold enrichment (6-mer frequency, TF over GST control); with CRX, 1.31 fold enrichment (6-mer frequency, TF over GST control); with ETV1, 1.02 fold enrichment (6-mer frequency, TF over GST control).
